# Screening data from PubChem.
# Most compounds without a hit are left out; they make up all but 9.2% or so of the library.
# NPC1 prom act: qHTS Assay for NPC1 Promoter Activators. Huh7 NPC1 promoter luciferase reporter, 24 h. Potency, µM (doses to about 9.22 µM), for inactives: top-dose activation, actives largely listed as activators. hit rate 2.4% among 320,000. AID 485313, 2010; further: % of control where 0% means no effect; nearly all actives have a fitted effect of over 60% in size
#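 Stable NPC1-promoter luciferase Huh7 line; cpd (DMSO) 24 h, 37 °C, 5% CO2; Amplite luciferase reagent 10 min RT; luminescence readout. qHTS format.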
# ELG1 genotoxic: qHTS screen for small molecules that induce genotoxicity in human embryonic kidney (HEK293T) cells expressing luciferase-tagged ELG1; HEK293T ELG1-luciferase reporter, luminescence, 16 h; Potency, µM (doses to about 46 µM), for the others: at the highest dose activity change, positive = activation, most hits filed as activators; hit rate 1.3% among 330,000; AID 504466, 2011; further: % of control where 0% means no effect; nearly all actives have a fitted effect of over 60% in size
#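 Step 1: seed 2,000 HEK293T ELG1-luciferase cells per well. Step 2: add compound or DMSO, incubate 16 hr at 37 °C. Step 3: ONE-Glo, 30 min at room temperature, read luminescence.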
# Rab9 prom act: qHTS Assay for Rab9 Promoter Activators. hit rate 2.8% among 320,000. AID 485297, 2010. Huh7 Rab9 promoter-luciferase reporter, luminescence, 24 h. Potency, µM (top dose mostly 9.22 µM), for the others: top-dose activation, negative = inhibition, hits mostly activators; further: % of control where 0% means no effect; nearly all actives have a fitted effect of over 60% in size
#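 Cells were plated at 1500 per well in reduced-serum medium with 10% FBS and left 2 h. Compound in DMSO was then added for 24 h at 37 °C. Reporter signal was read by luminescence after 10 min with luciferase detection reagent.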
# ELG1 repair inh: qHTS screen for small molecules that inhibit ELG1-dependent DNA repair in human embryonic kidney (HEK293T) cells expressing luciferase-tagged ELG1 | Potency, µM (titrated, usually from 46.1 µM), inactives show top-dose activity change, negative = inhibition, actives largely listed as inhibitors | hit rate 2.3% among 330,000 | HEK293T ELG1-luciferase reporter, luminescence, 16 h; DNA damage induced by 5-fluorouridine; further: on the % scale 0 is the no-effect control and ±100 the full control effect; nearly all actives have a fitted effect of over 55% in size
#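 Overnight (16 hr) co-exposure of 2,000 cells/well to 5-fluorouridine and compound at 37 °C preceded detection. Luciferase was quantified via ONE-Glo luminescence; loss of signal denotes inhibition.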
# FLuc modulator: qHTS profiling assay for firefly luciferase inhibitor/activator using purifed enzyme and Km concentrations of substrates (counterscreen for miR-21 project) | purified FLuc, Km substrates, luminescence inhibition | Potency, µM (series often up to 57.5 µM), inactives show top-dose activity change, negative = inhibition, usual class: inhibitors | hit rate 6.9% among 360,000 | Luciferin 4-monooxygenase (Photinus pyralis), P08659;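 further: plate controls were vehicle for no effect and reference inhibitor for full effect; nearly all actives have a fitted effect of over 55% in size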
# Target sequence (P08659 whole entry, looked up): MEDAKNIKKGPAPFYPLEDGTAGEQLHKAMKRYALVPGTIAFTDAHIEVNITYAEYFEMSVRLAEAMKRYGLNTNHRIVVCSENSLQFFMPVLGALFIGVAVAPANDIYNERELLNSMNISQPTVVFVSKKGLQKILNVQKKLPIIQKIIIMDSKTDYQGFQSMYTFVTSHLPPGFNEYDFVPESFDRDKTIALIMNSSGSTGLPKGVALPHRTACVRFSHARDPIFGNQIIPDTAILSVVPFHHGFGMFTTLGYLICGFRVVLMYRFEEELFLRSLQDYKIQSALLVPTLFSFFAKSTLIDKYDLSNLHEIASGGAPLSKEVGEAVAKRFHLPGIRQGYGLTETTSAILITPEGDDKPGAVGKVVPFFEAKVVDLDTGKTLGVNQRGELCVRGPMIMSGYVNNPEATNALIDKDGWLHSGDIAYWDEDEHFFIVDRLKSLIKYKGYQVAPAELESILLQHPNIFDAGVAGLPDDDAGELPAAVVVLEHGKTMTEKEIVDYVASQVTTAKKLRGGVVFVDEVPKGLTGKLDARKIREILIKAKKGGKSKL
#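 Purified P. pyralis luciferase, 10 nM final, with Km-level 10 uM D-luciferin and 10 uM ATP in 50 mM Tris acetate pH 7.5, 10 mM Mg acetate, 0.01% Tween-20, 0.05% BSA; 6-point qHTS titration about 60 µM downward; luminescence read.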
# SMN2 splice enh: qHTS Assay for Enhancers of SMN2 Splice Variant Expression | Potency, µM (titrated, usually from 46.1 µM), for inactives: top-dose activity change, positive = activation, actives largely listed as activators | HEK293 SMN2-luciferase splicing reporter, luminescence, 30-36 h | hit rate 2.8% among 210,000; further: % of control where 0% means no effect; nearly all actives have a fitted effect of over 55% in size
#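 qHTS luciferase splicing reporter: luminescence rises when SMN2 exon 7 is included in transfected HEK293 cells. Compound exposure lasted 30-36 h at 37C, with 4.5 mM final sodium butyrate as control, followed by a ONE-Glo read.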
# Active calls of the source: *; u = inconclusive; x = no result shown; [ ] = dose if it differs, or a comment. The call rests on the fitted dose curve; in most records, active means well fitted curve in the direction sought with a large enough effect; inconclusive means small, poorly fitted or top-dose-only effect, or another doubt; inactive means no such curve, though single readings can be large; an effect the other way counts as inactive or inconclusive. Potency means the concentration at half of the fitted maximal effect.
SMILES,NPC1 prom act,ELG1 genotoxic,Rab9 prom act,ELG1 repair inh,FLuc modulator,SMN2 splice enh
C[C@@](N)(C(=O)O)c1ccc(C(=O)O)cc1,x,x,x,x,x,-15%
COc1cc(/C=C/c2ccc3cccc(O)c3n2)cc(Br)c1OC,2.8µM*,23µM*,4µM*,u,4.8µM*,x
Cc1nc(S/C(=C/c2ccc(-c3cc(Cl)ccc3C)o2)C(=O)O)n[nH]1,-6%,1%,0%,-19%,27µM*,x
O=C(O)c1cccc(N2C(=O)/C(=C/c3ccc([N+](=O)[O-])cc3)C=C2c2ccccc2)c1,0%,-4%,7%,u,24µM*,-15%
Cc1ccc(/C=N/Nc2ncnc3nc[nH]c23)cc1,2.8µM*,u,1.6µM*,u,9.5µM*,x
Cc1cc(C)cc(NC(=O)Cn2cc(C(=O)c3ccccc3)c(=O)c3ccc(C)nc32)c1,x,x,x,x,-1%,x
Cc1ccc(NC(=O)CSc2nnc(-c3cccnc3)o2)c(C)c1,-3%,u,-1%,u,3%,x
CCc1ccc(CNC(=O)Cn2nc(C)n3c(cc4cc(C)ccc43)c2=O)cc1,x,x,x,x,-1%,1%
Nc1nc(-c2ccccc2)nc2sc3c(c12)CCCC3,2.2µM*,4.1µM*,1.8µM*,u,0.27µM*,3.2µM*
Cc1c([N+](=O)[O-])c(C(=O)Sc2ccc(Br)cc2)nn1C,3%,-10%,-10%,u,17µM*,x
O=C(Nc1nc(-c2ccccc2)cs1)c1ccco1,u,-15%,u,u,15µM*,x
COc1ccc(Nc2cc(Nc3ccccc3)ncn2)cc1,2µM*,u,2µM*,u,u,x
COc1ccc([C@H]2[C@H](C(=O)OC(C)(C)C)N3N=Cc4ccccc4C3C23C(=O)c2ccccc2C3=O)c(OC)c1 (stereo partly specified),3%,-4%,1%,-18%,u,7%
O=C(Nc1ccccc1)Nc1cc([N+](=O)[O-])ccc1F,-5%,-8%,-5%,-14%,u,-8%
Cc1ccc(C)c(OCc2nc(-c3cccnc3)no2)c1,2%,10%,6%,u,u,x
COCCn1c(-c2ccc(OC)cc2)nc2ccccc21,1%,-2%,1%,u,19µM*,4%
COC(=O)/C=C1\S/C(=N/N=C/c2ccc(Cl)cc2)NC1=O,-3%,-1%,-2%,1%,11µM*,x
COc1ccc(CCNC(=O)CCn2c(=O)c3ccccc3n(Cc3ccccc3F)c2=O)cc1OC,x,x,x,x,-4%,3%
Cc1cccc(C(=O)Nc2sc(-c3ccccc3)cc2C(=O)O)c1,2.5µM*,u,u,u,11µM*,x
COC(=O)c1cc(C(=O)OC)cc(-n2c(C)cc(C(=O)COC(=O)CNS(=O)(=O)c3ccc(C)cc3)c2C)c1,0%,1%,-1%,u,2%,4%
CCN(C(=O)c1ccc(S(=O)(=O)N2CCCC2)cc1)C1CCS(=O)(=O)C1 (stereo unspecified),-1%,-1%,-2%,-3%,5%,x
COc1ccc(-c2cc(C(=O)Nc3ccccc3N3CCOCC3)c3ccccc3n2)cc1OC,-7%,-18%,2%,12µM*,u,-58%
COc1cc2nc(C)sc2cc1SC,4%,-7%,10%,15%,-17%,7%
NC(=O)[C@@H]1CCCN1Cc1nc(-c2ccc(C(F)(F)F)cc2)no1,-5%,7%,-2%,-4%,-7%,-20%
CSc1nc(N)n2nc(C(C)(C)C)cc2n1,9%,6%,-1%,u,17µM*,x
O=C(OCCN1CCCCC1)c1cccc(Cl)c1,-2%,-4%,0%,12%,5%,x
CC(=O)N/C(N)=N/c1nc2cc(C)ccc2o1,1.4µM*,9.2µM*,0.79µM*,u,5.4µM*,x
Oc1[nH]c2ccccc2c1N=Nc1nc(Nc2ccccc2)nc(N2CCOCC2)n1,-11%,-12%,-9%,3.7µM*,u,x
